Measurements taken from PubChem BioAssay (Tox21).
A number with no mark means an inactive call. Inconclusive results are not listed. Where a call stands in place of a potency, no number is given. Activity calls are given as the source filed them. Unless noted, calls follow the shape of the dose curve; as a rule, active = well fitted curve in the direction sought with a large enough effect in the repeat runs; inconclusive = weak or mixed curves; inactive = no such curve, though single readings can be large; an effect the other way counts as inactive or inconclusive.

Key:
[1] = qHTS assay to identify small molecule antagonists of the estrogen receptor alpha (ER-alpha) signaling pathway using the BG1 cell line in the presence of 0.1 nM 17-beta-estradiol - cell viability counter screen (AID 1259241); also: nearly all actives have a fitted effect of over 40% in size
How it was run: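 Viability in VM7Luc4E2 cells after 22 hr compound exposure under 0.1 nM 17beta-estradiol stimulation, by CellTiter-Fluor.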

[2] = qHTS assay to identify small molecule antagonists of the androgen receptor (AR) signaling pathway using the MDA cell line in the presence of 0.5 nM R1881 - cell viability counter screen (AID 1259242); also: nearly all actives have a fitted effect of over 45% in size
How it was run: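 Live-cell protease activity was measured by CellTiter-Fluor fluorescence after 30 min. Before that, MDA-kb2 MMTV-luciferase cells had 16 hr at 37C without CO2, exposed to test compounds and 0.5 nM R1881 final.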

[3] = target: Estrogen receptor (Homo sapiens) (UniProt P03372); experiment: qHTS assay to identify small molecule antagonists of the estrogen receptor alpha (ER-alpha) signaling pathway using the BG1 cell line in the presence of 0.1 nM 17-beta-estradiol (AID 1259244); also: nearly all actives have a fitted effect of over 50% in size
How it was run: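 Luciferase luminescence (ONE-Glo, 30 min at room temperature) was read after 22 hr at 37C exposure to compounds plus 17beta-estradiol at 0.1 nM final. Cells were VM7Luc4E2 with endogenous ER-alpha and an ERE-driven luciferase, pre-cultured 5 days in hormone-depleted medium.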

[4] = qHTS assay to identify small molecule phospholipidosis (PLD) inducers (AID 1259344; active = well fitted curve in the direction sought with a large enough effect; an effect the other way counts as inactive or inconclusive)
How it was run: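 Phospholipid accumulation was scored by imaging: fixed, Hoechst-counterstained HepG2 cells stained with LipidTOX Red after 24 h compound exposure at 37 C. Read-outs were pit count and pit intensity per well or per cell, with amiodarone and DMSO controls.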

[5] = qHTS assay to identify small molecule HDAC inhibitors (AID 1259364); also: nearly all actives have a fitted effect of over 45% in size; also: potency is read from the fitted curve at half-maximal effect
How it was run: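 Luminescence read after 30 min room-temperature HDAC-Glo incubation measures cellular class I/II HDAC activity. Compounds were applied for 2 hr at 37 C to HCT-116 wild-type cells seeded the day before.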

[6] = qHTS assay to identify small molecule HDAC inhibitors - cell viability counter screen (AID 1259365); also: series mostly up to about 92 µM; nearly all actives have a fitted effect of over 50% in size
How it was run: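 Cytotoxicity was gauged in wild-type HCT-116 cells after a brief 2hr treatment with DMSO-dissolved compounds at 37C and 5% CO2, using CellTiter-Glo luminescence developed for 30min at room temperature.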

[7] = qHTS assay to identify small molecule agonists of the sonic hedgehog signaling (Shh) pathway - cell viability counter screen (AID 1259366); also: nearly all actives have a fitted effect of over 50% in size
How it was run: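 Stable Gli1-Luc NIH/3T3 clone, 2,000 cells/well. Compound exposure 24hr at 37C. Read-out: CellTiter-Fluor fluorescence.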

[8] = qHTS assay to identify small molecule antagonists of the sonic hedgehog signaling (Shh) pathway - cell viability counter screen (AID 1259367); also: nearly all actives have a fitted effect of over 55% in size
How it was run: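 Viability was read by CellTiter-Fluor fluorescence in the same wells, reagent added 23 hr into compound treatment and incubated 1 hr at 37C. The 3T3 Gli1-Luc reporter cells (2,000/well) received conditioned medium after compound and ran 24 hr.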

[9] = qHTS assay to identify small molecule agonists of the sonic hedgehog signaling (Shh) pathway (AID 1259368; calls by dose curve;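 also: NIH/3T3-derived 3T3Gli1-Luc cells carrying a stable Gli1-driven firefly luciferase reporter; series mostly up to about 92 µM; nearly all actives have a fitted effect of over 15% in size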)
How it was run: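 Luminescence was read after 30 min at room temperature with luciferase reagent. Before that, 3T3Gli1-Luc cells (NIH/3T3 clone, stable Gli1-Luc reporter; 2,000/well) were exposed to compounds for 24 hr at 37C, 5% CO2, compounds being added 4 hr post-plating.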

Sequence of Estrogen receptor (Homo sapiens) (P03372 whole entry, looked up): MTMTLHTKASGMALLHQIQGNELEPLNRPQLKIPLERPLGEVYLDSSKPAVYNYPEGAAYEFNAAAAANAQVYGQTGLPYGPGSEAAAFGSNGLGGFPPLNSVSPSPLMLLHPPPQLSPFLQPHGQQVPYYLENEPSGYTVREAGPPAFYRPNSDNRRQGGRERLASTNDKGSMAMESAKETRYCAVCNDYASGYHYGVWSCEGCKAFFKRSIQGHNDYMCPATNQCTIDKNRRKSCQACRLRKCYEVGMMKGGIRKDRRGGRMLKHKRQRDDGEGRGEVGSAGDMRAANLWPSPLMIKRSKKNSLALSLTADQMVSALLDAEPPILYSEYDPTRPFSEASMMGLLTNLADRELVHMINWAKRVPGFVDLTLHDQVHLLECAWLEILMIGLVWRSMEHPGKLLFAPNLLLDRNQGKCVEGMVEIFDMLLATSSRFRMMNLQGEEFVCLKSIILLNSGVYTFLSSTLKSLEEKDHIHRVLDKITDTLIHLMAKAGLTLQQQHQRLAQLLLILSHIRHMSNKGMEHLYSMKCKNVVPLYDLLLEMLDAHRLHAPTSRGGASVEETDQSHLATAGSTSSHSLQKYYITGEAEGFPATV

Structure (SMILES)	outcome [1]	outcome [2]	outcome [3]	outcome [4]	Potency [5]	outcome [6]	Potency [7]	Potency [8]	outcome [9]
CN1CC(=O)N/C1=N/C(=O)Nc1cccc(Cl)c1	inactive	inactive	inactive	inactive	4.22 µM (active)	inactive	inactive	inactive	inactive
[O-][n+]1cccc(CO)c1	inactive	inactive	inactive	inactive	inactive	inactive	inactive	inactive	inactive
CC(C)c1ccc2ncccc2c1	inactive	inactive	inactive	–	inactive	inactive	inactive	inactive	inactive
CCOC(=O)COC(=O)c1ccccc1C(=O)OCC	inactive	inactive	inactive	–	inactive	inactive	inactive	inactive	inactive
CC(C)(CCC(=O)O)C(=O)O	inactive	inactive	inactive	–	inactive	inactive	inactive	inactive	inactive
CC1=CC(=O)[C@H]2C[C@@H]1C2(C)C	inactive	inactive	inactive	–	inactive	inactive	inactive	inactive	inactive
CC(C)COC(=O)c1ccc(N)cc1	inactive	inactive	inactive	inactive	–	inactive	inactive	inactive	inactive
CCN(CC#N)c1cccc(C)c1	inactive	inactive	inactive	–	inactive	inactive	inactive	inactive	inactive
CNCC(O)c1ccc(O)c(O)c1 (stereo not drawn)	inactive	inactive	inactive	–	inactive	inactive	inactive	inactive	inactive
COc1ccnc(CS(=O)c2nc3cc(OC(F)F)ccc3[nH]2)c1OC (stereo not drawn)	inactive	inactive	inactive	–	inactive	inactive	inactive	inactive	inactive
CCC1C(=O)OCC1Cc1cncn1C (stereo not drawn)	inactive	inactive	inactive	inactive	inactive	–	inactive	inactive	inactive
C=CCOCC(O)CO (stereo not drawn)	inactive	inactive	inactive	–	inactive	inactive	inactive	inactive	inactive
CCOCC(C)O (stereo not drawn)	inactive	inactive	inactive	–	inactive	inactive	inactive	inactive	inactive
O=C(CO)[C@@H](O)[C@H](O)[C@H](O)CO	inactive	inactive	inactive	inactive	inactive	–	inactive	inactive	inactive
CCC(C)(CCCC(C)C)OC(C)=O (stereo not drawn)	inactive	inactive	inactive	–	inactive	inactive	inactive	inactive	inactive
CC(C)(N)C#N	inactive	inactive	inactive	–	inactive	inactive	inactive	inactive	inactive
CC(=O)C1CCCCC1=O (stereo not drawn)	inactive	inactive	inactive	–	inactive	inactive	inactive	inactive	inactive
CO[Si](C)(OC)c1ccccc1	inactive	inactive	inactive	–	inactive	inactive	inactive	inactive	inactive
CCOC(=O)C1=NOC(c2ccccc2)(c2ccccc2)C1	inactive	inactive	inactive	–	inactive	inactive	inactive	inactive	inactive
N[C@H](C(=O)O)[C@@H](O)c1ccc(O)c(O)c1	inactive	inactive	inactive	inactive	inactive	–	inactive	inactive	inactive
CC(C)=CCC/C(C)=C/C#N	inactive	inactive	inactive	–	inactive	inactive	inactive	inactive	inactive
CC(N)C12CC3CC(CC(C3)C1)C2 (stereo not drawn)	inactive	inactive	inactive	inactive	inactive	–	inactive	inactive	inactive
CCCCCCCCCCCCCCC(=O)O	inactive	inactive	inactive	–	inactive	inactive	inactive	inactive	inactive
Clc1cc(Cl)cc(Cl)c1	inactive	inactive	inactive	–	inactive	inactive	inactive	inactive	inactive
CCCCOC(=O)CCC(C)=O	inactive	inactive	inactive	–	inactive	inactive	inactive	inactive	inactive
C=CCCCCCCCCC(=O)OCC	inactive	inactive	inactive	–	inactive	inactive	inactive	inactive	inactive
CCOC(=O)OC(C)OC1=C(C(=O)Nc2ccccn2)N(C)S(=O)(=O)c2ccccc21 (stereo not drawn)	inactive	inactive	inactive	inactive	inactive	–	inactive	inactive	inactive
